# Source: PubChem (several laboratories)
# Mtb BioA inh: M. tuberculosis BioA enzyme inhibitors, primary screen, biochemical, plate reader, single point, HTS | 360,000 compounds, 0.096% hits | AID 602481, 2012 | 7,8-diaminopelargonic acid synthase BioA (Mycobacterium tuberculosis) | purified M. tuberculosis BioA enzyme | inhibition, % at 9.99 µM; in the data active = inhibition above about 40%
# Mtb FBA inh: Mtb FBA enzyme inhibitors, primary screen, biochemical, fluorescence, strain H37Rv. 360,000 compounds, 2.3% hits. Fructose-bisphosphate aldolase (Mycobacterium tuberculosis (strain ATCC 25618 / H37Rv)), …. inhibition, % at 1 µM. purified M. tuberculosis FBA, fluorescence read-out;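 also: 0% = vehicle and 100% = reference inhibitor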
# Target sequence (P9WQA3 whole entry, looked up): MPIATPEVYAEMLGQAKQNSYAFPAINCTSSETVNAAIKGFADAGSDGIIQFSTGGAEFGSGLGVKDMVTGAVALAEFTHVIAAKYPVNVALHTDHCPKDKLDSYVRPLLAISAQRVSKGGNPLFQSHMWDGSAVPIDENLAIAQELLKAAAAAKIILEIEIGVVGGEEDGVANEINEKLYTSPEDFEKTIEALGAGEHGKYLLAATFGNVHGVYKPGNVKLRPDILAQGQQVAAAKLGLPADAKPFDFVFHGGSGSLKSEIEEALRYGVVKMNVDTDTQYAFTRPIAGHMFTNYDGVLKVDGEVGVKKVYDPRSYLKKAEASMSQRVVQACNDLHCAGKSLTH
# GDH-TPI counter-1: GDH-TPI coupling enzyme inhibitors, primary screen, artefact control for M. tuberculosis FBA inhibitor project, biochemical, absorbance, full deck. GDH-TPI coupled enzyme counterscreen, NADH absorbance. inhibition, % at 4.8 µM. 360,000 compounds, 1.2% hits. AID 588335, 2011; in the data active = inhibition above about 30%;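 also: 0% = DMSO wells and 100% = wells lacking the enzyme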
# BH1578 lux ind: inducers of Vibrio cholerae quorum light production without autoinducers, primary screen, BH1578 luxS cqsA deficient, single point; activation, % at 18.7 µM; 350,000 compounds, 0.16% hits; V. cholerae BH1578 lux reporter, luminescence, 6 h; in the data active = activation mostly above about 9.7%, no sharp cut-off
# Mtb FBA confirm: M. tuberculosis aldolase blockers, biochemical, fluorescence, strain H37Rv, confirmation; shares compounds with Mtb FBA inh; purified M. tuberculosis FBA, fluorescence read-out; inhibition, % at 1 µM; 5,600 compounds, 78% hits;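 also: 0% = vehicle wells and 100% = reference inhibitor wells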
# GDH-TPI counter-2: GDH-TPI coupling enzyme inhibitors, artefact control for M. tuberculosis FBA inhibitor project, biochemical, fluorescence, high throughput. AID 652141, 2013. inhibition, % at 1 µM. GDH-TPI coupled enzyme counterscreen. shares compounds with Mtb FBA inh. 5,600 compounds, 81% hits; in the data active = inhibition above about 10%
# * hit, by the source's call; i = inactive; · = no result given; + = active, no number. Hits are enriched below; roughly 3% of the tested compounds scored in any of these assays. Rule as the data show it, unless noted: active = inhibition above about 27%; inactive = the rest.
SMILES,Mtb BioA inh,Mtb FBA inh,GDH-TPI counter-1,BH1578 lux ind,Mtb FBA confirm,GDH-TPI counter-2
C[C@H]1CN([C@@H](C)CO)C(=O)Cc2cc(NC(=O)NC3CCCCC3)ccc2O[C@H]1CN(C)S(C)(=O)=O,-2.1,·,·,·,·,·
CC1(C)Oc2cc3oc(C(=O)O)cc(=O)c3cc2-c2ccccc21,0.7,94.7*,18.6,i,19.2,6.2
N#CC1(C#N)C(c2ccccc2)OC23CCCCCC2C1(C#N)C(=N)O3 (stereo unspecified),-0.1,40.9*,2.2,i,40.4*,33.9*
Cc1c(OC(C)C(=O)N[C@H](C(=O)O)c2ccccc2)ccc2c3c(c(=O)oc12)CCCC3 (stereo partly specified),3.2,81.0*,28.4,-0.7,80.7*,59.1*
COCC#Cc1ccc2c(c1)O[C@@H](CN(C)Cc1ccncc1)[C@H](C)CN([C@@H](C)CO)S2(=O)=O,2.8,·,·,·,·,·
CC(=O)NC(Cc1ccc(N(CCCl)CCCl)cc1)C(=O)O (stereo unspecified),-0.2,0.9,8.1,1.5,·,·
CCCCNC(=S)N(CCN(CC)CC)Cc1cc2cc3c(cc2[nH]c1=O)OCCO3,2.9,16.7,-4.6,1.5,·,·
CCOc1ccc(C(=O)NCC(=O)OCc2csc(-c3ccccc3)n2)cc1,0.0,28.6*,7.7,0.4,193.8*,165.9*
O=C(c1cc(-c2cccs2)nc2ccccc12)N1CCN(c2ccccc2)CC1,·,3.5,6.0,-0.2,·,·
CCn1c(O)c(N=NC(=O)CNC(=O)c2ccco2)c2ccccc21,·,0.7,16.6,-0.3,·,·
Cc1ccccc1S(=O)(=O)N1C[C@@H](O)COC[C@H]2O[C@@H](CC(=O)N3CCC(Cc4ccccc4)CC3)CC[C@@H]21,2.8,·,·,·,·,·
CCCc1cc(N2CCN(C(=O)c3ccco3)CC2)n2c(nc3ccccc32)c1C#N,1.3,32.5*,0.6,i,99.9*,84.2*
C/C=C(/C)C(=O)O[C@@H]1[C@H](OC(=O)C=C(C)C)c2c(ccc3ccc(=O)oc23)OC1(C)C,-4.0,3.2,12.9,i,·,·
O=C(NCCc1ccccc1)C1Cc2c(-c3ccc4c(c3)OCO4)ccnc2O1 (stereo unspecified),2.0,47.4*,-3.6,-0.4,28.9*,36.1*
CC(=O)N(C)C[C@@H]1Oc2ncc(C#Cc3cccc(F)c3)cc2C(=O)N([C@@H](C)CO)C[C@H]1C,3.6,·,·,·,·,·
CCOC(=O)c1ccc(Nc2ccc(C(C)=O)cc2)cc1,8.0,8.8,·,·,·,·
NS(=O)(=O)c1ccc(CCNC(=O)c2cc(-c3cccs3)nc3ccccc23)cc1,·,98.9*,9.9,0.6,+,+
COc1cc2c(cc1OC)-c1cc(Nc3ccc(C)cc3)nc(=O)n1CC2,1.4,-1.5,17.8,i,·,·
O=C(c1cccc(F)c1)N1CCN(c2cccc(Cl)c2)CC1,·,4.5,-6.4,2.7,·,·
CCOC(=O)c1[nH]c2cc(OC)c(OC)cc2c1NC(=O)CCN1CCSCC1,·,106.6*,20.0,-0.8,125.8*,114.7*
CC(=O)NN1C(=O)c2ccccc2NC1c1cccnc1 (stereo unspecified),·,30.2*,0.3,i,77.0*,72.2*
CCCCN(C)CCNC(=O)c1c[nH]c2ccc(S(=O)(=O)N(CC)CC)cc2c1=O,-1.8,29.2*,20.8,-1.8,51.2*,51.6*
O=C1Nc2ccccc2C12Nc1ccccc1-c1nc3ccccc3n12 (stereo unspecified),2.8,4.2,7.5,i,·,·
CCCCNc1nc2sc3c(c2c(=O)n1-c1cccc(Cl)c1)CCN(C)C3,·,52.1*,20.6,0.3,189.9*,139.7*
COC(=O)c1ccc2nc(Nc3nc4ccc(F)cc4s3)sc2c1,-1.6,37.9*,8.0,-1.1,130.8*,121.8*
SMILES,Mtb BioA inh,Mtb FBA inh,GDH-TPI counter-1,BH1578 lux ind,Mtb FBA confirm,GDH-TPI counter-2
Cc1ccc(C(=O)NCCOc2ccc(Cl)cc2)cc1,·,0.0,15.8,i,·,·
COCC(=O)Nc1ccc2c(c1)OC[C@@H](C)N(C(=O)Cc1ccccn1)C[C@@H](C)[C@@H](OC)CN(C)C2=O,-0.2,·,·,·,·,·
O=C1N=C(N2CCN(c3ccccc3)CC2)S/C1=C\c1ccco1,·,-2.9,29.6,-3.3,·,·
C=CCc1c(OC)ccc2ccc(=O)oc12,0.7,55.3*,6.4,i,124.0*,105.3*
O=C(Nc1ccc2c(c1)CCCN2C(=O)c1cccs1)c1c(F)cccc1Cl,-1.2,98.8*,24.1,-1.1,+,199.5*
COc1ccccc1N1CC(O)=C(c2nc3ccccc3c(=O)[nH]2)C1=N,·,38.1*,21.7,i,146.1*,111.2*
CN1CCN(c2cc(-c3cccc(C(=O)O)c3)nc3ccnn23)CC1,-3.6,29.7*,17.7,-0.7,54.6*,46.0*
Cc1ccccc1CC(=O)Nc1ccc2c(C)cc(=O)oc2c1,-2.0,93.7*,2.6,-0.8,7.0,7.0
C=CCNC(=O)/C(=C\c1ccco1)NC(=O)c1ccco1,-1.8,58.9*,14.4,-0.7,81.0*,71.6*
CCCNC(=O)[C@H]1[C@H](CO)[C@H]2Cn3c(ccc(-c4ccccc4F)c3=O)[C@@H]1N2C(=O)CC,-1.3,·,·,·,·,·
C=CCn1c2ccccc2c(=O)c2cc(C#CC3(O)CCCCC3)ccc21,2.0,64.6*,0.9,i,133.8*,108.3*
Nc1cccc2[nH]c(=O)c3ccccc3c12,·,60.7*,17.9,i,198.9*,157.5*
CN1CCN(C(=O)C[C@@H]2C[C@@H]3c4cc(NC(=O)CC5CC5)ccc4O[C@@H]3[C@@H](CO)O2)CC1,-2.5,·,·,·,·,·
CCOc1ccc2oc(C(=O)OCC(=O)N3C(C)CCCC3C)c(C)c2c1 (stereo unspecified),-0.7,47.7*,5.6,-0.6,91.5*,86.9*
O=C(COc1ccc2ccc(=O)oc2c1)N1CCC(C(=O)O)(c2ccccc2)CC1,23.0,27.1*,1.0,-0.8,+,+
COC(=O)c1ccc(CNCC(O)COc2ccc(-c3ccccc3)cc2)cc1 (stereo unspecified),-1.5,3.9,-1.5,-0.2,·,·
CC1=C(C#N)C(c2cccnc2)C2=C(CCCC2=O)N1 (stereo unspecified),2.6,33.9*,4.0,-0.9,127.5*,99.5*
CO[C@H]1CN(C)C(=O)c2cc(NS(=O)(=O)CC(F)(F)F)ccc2OC[C@H](C)N(Cc2ccccn2)C[C@@H]1C,-3.2,·,·,·,·,·
